Results: the supplement of paper PMC12636033
± gives the standard deviation of the averaged measurements. The full ranking holds about 33,000 sequences; the median of “E-score (rank enrichment, -0.5 to 0.5)” is about -0.0068, and the highest 2% start at about 0.24. Shown is part of a subset that was picked to be rich in the highest values.

Test system: muMax20 (Max(13-93) K31hArg/K57hArg, M65Nle)
Experiment: PBM 8-mer E-score (E-score (rank enrichment, -0.5 to 0.5)); higher = stronger preferential binding
Method: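 Protein binding microarray (universal PBM chip covering all 10-mers in fixed probe flanks) with chemically synthesized human Max(13-93) bHLH-LZ analogs (not full-length Max) bearing noncanonical residues (hArg, Tha, Aib, Nle at 65) and aromatic Cys staples. Read-out per 8-mer (and its reverse complement): E-score (rank-based enrichment, -0.5 to 0.5) and Z-score of median probe intensity.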

Row | Sequence | PBM 8-mer E-score
1 | AGTGTGTC | -0.0164 ± 0.029
2 | CGCACGCG | 0.171 ± 0.035
3 | CATGCAAG | 0.118 ± 0.015
4 | ATTAAACC | 0.164 ± 0.03
5 | TAGACTCA | -0.163 ± 0.0053
6 | CCCACCCG | 0.186 ± 0.028
7 | AAGTCTTC | 0.0741 ± 0.052
8 | CTATAACA | 0.157 ± 0.085
9 | AATTATTA | 0.309 ± 0.036
10 | GATGTGAC | -0.206 ± 0.059
11 | TATACATA | 0.237 ± 0.023
12 | ATGTTGCA | 0.122 ± 0.029
13 | CCACAGGG | -0.0979 ± 0.07
14 | GTAATACA | 0.182 ± 0.082
15 | ACCAGCCC | -0.112 ± 0.14
16 | ATCTCTCC | -0.0165 ± 0.16
17 | GTTTGAAA | 0.237 ± 0.022
18 | ATCCACCA | 0.068 ± 0.024
19 | ACAACATA | 0.0952 ± 0.11
20 | CACCCCTC | 0.11 ± 0.013
21 | ATCGGTGC | -0.0954 ± 0.028
22 | AAACATAA | 0.246 ± 0.1

Row | Sequence | PBM 8-mer E-score
23 | CGACTGCC | -0.163 ± 0.0073
24 | ATGTTACC | 0.106 ± 0.016
25 | ATCTACAA | 0.126 ± 0.062
26 | CCCTTAGC | -0.0766 ± 0.14
27 | CCACGTTA | 0.246 ± 0.059
28 | AGATTGCT | -0.0246 ± 0.009
29 | GAATCACA | -0.0241 ± 0.022
30 | ATAAACAA | 0.27 ± 0.049
31 | GTAGAATA | 0.235 ± 0.044
32 | ACGTTATA | 0.228 ± 0.019
33 | CTATCTAA | 0.0704 ± 0.073
34 | GCCCCTAA | -0.0669 ± 0.16
35 | CAGGCAGA | -0.144 ± 0.036
36 | GCAATAAC | 0.138 ± 0.014
37 | AATCACCA | 0.133 ± 0.014
38 | CTAACGCC | -0.0238 ± 0.038
39 | ACGTGGTA | 0.309 ± 0.021
40 | CCTCCCTA | -0.153 ± 0.075
41 | AACGGCAA | 0.112 ± 0.025
42 | ATCATGTC | 0.225 ± 0.024
43 | CAGGCGCC | -0.0488 ± 0.0079
44 | TGGCAAAA | -0.0471 ± 0.026

Row | Sequence | PBM 8-mer E-score
45 | CTAACTCA | 0.0355 ± 0.056
46 | TAGATACA | 0.143 ± 0.12
47 | AGCTCTCG | -0.155 ± 0.045
48 | AAATCGAG | 0.0488 ± 0.046
49 | AATGCAAC | 0.197 ± 0.047
50 | AATGACTC | 0.152 ± 0.015
51 | CAAAACGA | 0.0111 ± 0.00023
52 | CCATGTAA | 0.0522 ± 0.048
53 | AACAACAT | 0.168 ± 0.037
54 | AAAGTGTA | 0.12 ± 0.1
55 | GATGAATC | 0.0791 ± 0.018
56 | AGGGGAAG | -0.0693 ± 0.071
57 | CCAAATAC | 0.13 ± 0.031
58 | ACAAAGCG | 0.0741 ± 0.0089
59 | TAATGTGA | 0.262 ± 0.065
60 | AAAGATGT | 0.203 ± 0.0026
61 | CATAATTC | -0.00772 ± 0.086
62 | GAATATAC | 0.157 ± 0.014
63 | ATCTGTAC | 0.157 ± 0.1
64 | AAGACACG | 0.293 ± 0.005
65 | CAAACACG | 0.292 ± 0.006
66 | ACCACGTG | 0.477 ± 0.026

Row | Sequence | PBM 8-mer E-score
67 | AAATTGTT | 0.136 ± 0.14
68 | AAATGTAC | 0.238 ± 0.048
69 | ACTAACAC | 0.0454 ± 0.029
70 | CGGGAGTC | -0.0836 ± 0.032
71 | GGGTCGAC | -0.00629 ± 0.1
72 | TAAAAAAA | 0.159 ± 0.11
73 | ATACAAGC | 0.243 ± 0.079
74 | AATTCTTA | 0.0618 ± 0.12
75 | ATTGAGAC | -0.0808 ± 0.13
76 | AATTAATA | 0.271 ± 0.013
77 | ATTCTAGA | 0.0758 ± 0.1
78 | ATCTCCCA | 0.0498 ± 0.043
79 | GATAAAAC | 0.203 ± 0.078
80 | ACTGAATA | 0.0784 ± 0.014
81 | GCACCCGA | -0.265 ± 0.009
82 | CCGTGCGC | -0.143 ± 0.07
83 | GCTGATTA | 0.292 ± 0.073
84 | ACGTGTCT | 0.326 ± 0.036
85 | ATCATGAG | 0.111 ± 0.046
86 | TAGTACTA | 0.0405 ± 0.17
